These results are taken from ChEMBL document CHEMBL4513216, “Probing the Open Global Health Chemical Diversity Library for Multistage-Active Starting Points for Next-Generation Antimalarials” (ACS Infect Dis, 2020).

SMILES strings stand for the structures. In all, about 65,000 compounds went through this assay and about 2,100 (3.2%) showed an effect of 50% or more. The median lay at about -52%. This is one part of a sample in which strong results are shown more often than they occur.

In the assay the test system is Plasmodium falciparum. The assay is described as follows: Screen against P. falciparum Asexual Blood Stage (ABS), at 5uM. The settings on record: tested at 5 uM. Format: functional, Dd2.
Consider `c1ncc(-c2ccc(C3CNCCO3)nc2)cn1` (centres undefined), for which the INHIBITION is recorded as -94.8%.

With `Cc1cnn(CC2CN(Cc3cccc(OC(C)C)c3)CCO2)c1` (centres undefined), the INHIBITION is listed as 35.5%.

With `CC(C)c1nc(O)c2nnn(C[C@@H]3CCCN(Cc4cccs4)C3)c2n1`, the INHIBITION was -32.9%.

As for `CC(C)N(Cc1ccc(C(=O)O)o1)C(C)C`, the INHIBITION is -21.6%.

Consider `O=S(=O)(C1CC1)N1CCn2cc(CNc3ccccn3)nc2C1`, for which the INHIBITION was -76%.

On to `Cc1nc(CN2CCN(C3CCOC3)Cc3cccnc32)cs1` (centres undefined), for which the INHIBITION is recorded as -78.6%.

In the case of `Cn1cnc2c1CCN(CC(O)c1ccc3c(c1)OCCO3)C2` (centres undefined), the INHIBITION turned out to be -106%.

As for `Cn1cnc2c(N3CCCC3)nc(C3CCN(CC4CC4)CC3)cc21`, the INHIBITION amounted to 68.8%.

With `CSCC(=O)N(C)Cc1noc(-c2ccccc2)n1`, the INHIBITION is -229%.

With `Cc1cnn(C2CN(CC(O)c3ccc(F)cc3)C2)c1` (centres undefined), the INHIBITION is 57.4%.

As for `CCC1=N[C@@]2(CC[C@@H]3CN(Cc4ccccc4F)C[C@@H]32)C(=O)N1CC`, the INHIBITION is 39.8%.

On to `Cn1cc(N2CC3(CCN(Cc4ccoc4)CC3)OCC2=O)cn1`, for which the INHIBITION amounted to -50.3%.

For the compound `COc1cccc(CN2CCCCCC2c2cccc(C)c2)c1O` (centres undefined), the INHIBITION was 57.5%.

As for `c1ccc(SCCN2CCCC(Cn3ccnc3)C2)cc1` (centres undefined), the INHIBITION came out at -1.54%.

In the case of `COc1ccc(S(=O)(=O)N2C[C@H](OC)[C@]3(CCCO3)C2)cc1`, the INHIBITION was -98.4%.

On to `CCn1cc(CN2CCN(Cc3cccc(OC)c3)C(=O)C2)cc1C#N`, for which the INHIBITION was 47.9%.

With `Cc1cccc(CN(Cc2cccnc2)C2CC(C)(C)NC(C)(C)C2)n1`, the INHIBITION was 42.9%.

For the compound `CC(O)CNc1c(NCc2ccco2)c(=O)c1=O` (centres undefined), the INHIBITION is -192%.

`COC(=O)c1c(Cl)c(C)nc2onc(C)c12`: the INHIBITION is -117%.

With `Cc1cc(F)ccc1CN1CCCC(O)(CN2CCCC2)C1` (centres undefined), the INHIBITION was 66.7%.

For `CN1CCCCCC1C(=O)N1CCCN(c2ccccc2)CC1` (centres undefined), the INHIBITION is recorded as 61.8%.

`CC1Cc2cc(-c3cncn3CC(=O)NC(C)(C)C)ccc2N1C` (centres undefined): the INHIBITION is listed as 54.2%.

Consider `c1coc(COCc2ncn3c2CN(Cc2cccs2)CCC3)c1`, for which the INHIBITION is -87%.

Take `O=C(CCC(F)(F)F)N1CCCC(CO)(CC2CC2)C1` (centres undefined): the INHIBITION is -11.2%.

Turning to `Cc1nc(C2(O)CCCNCC2)sc1CCOc1ccc(Cl)cc1` (centres undefined), the INHIBITION was determined as 61%.

For the compound `Cn1cnc(S(=O)(=O)NCCCN2CCCC2)c1Cl`, the INHIBITION is recorded as -29.7%.

On to `COc1ccc(C[C@@H]2CC[C@H](CN(C)C3CCN(C)CC3)O2)cc1`, for which the INHIBITION worked out at 50.9%.

As for `Cc1ccc(S(=O)(=O)N2CC[C@H]3CO[C@H](CN(C)C)[C@H]3C2)cc1`, the INHIBITION is 12.4%.

Take `Cn1ccnc1CN1CCC2(CC1)COCCN(c1ncccn1)C2`: the INHIBITION is given as -9.16%.

For `CN1CC2(CCC1=O)CCN(CC[C@@H](O)c1ccccc1)CC2`, the INHIBITION was -14%.

Regarding `NCC1Cc2cc(-c3cncc(C(=O)N4CCOCC4)n3)cc(Cl)c2O1` (centres undefined), the INHIBITION is recorded as -15.2%.

Consider `O=C(C1CCOC1)N1CCC2(CCN(Cc3nccs3)CC2)CC1` (centres undefined), for which the INHIBITION is on record as -146%.

In the case of `CN1CC(=O)N(c2ccccc2)Cc2c(NC3CC3)ncnc21`, the INHIBITION was -97.2%.

For the compound `COc1ccc(C2=Nn3c(CCCN)nnc3-c3ccccc3C2)cc1`, the INHIBITION was determined as -100%.

`CN(C)CCCNC(=O)c1ccc(N(C)S(C)(=O)=O)cc1Cl`: the INHIBITION is reported as -70.5%.

Consider `NCC1Cc2cccc(-c3nccc(N4CCC(O)CC4)n3)c2O1` (centres undefined), for which the INHIBITION was 20.4%.

Take `Cc1ccc(S(=O)(=O)N2C[C@H]3C[C@H](NC(=O)c4cc[nH]n4)[C@H]3C2)cc1`: the INHIBITION is -17.3%.

`CC(C)C1CN(C(=O)c2cn3cc(Cl)cnc3n2)CCCN1CC1CC1` (centres undefined): the INHIBITION is -26.8%.

Take `CCC(CC)C(=O)N1CCC2(CC1)c1ccccc1[C@@H](OC)[C@@H]2O`: the INHIBITION is recorded as -1.77%.

As to `CCC(NC(=O)NCc1cccc(N(C)C)n1)c1nccs1` (centres undefined), the INHIBITION is reported as -84.7%.

For `COc1ccccc1Oc1ncccc1CNC(=O)C1(C)CCCNC1` (centres undefined), the INHIBITION is listed as -45.9%.

Turning to `CN(C)c1ncc2c(n1)C1(CCN(Cc3ccccc3F)C1)COC2` (centres undefined), the INHIBITION was 4.25%.

For `Clc1cccc(C(CNc2ncccn2)N2CCOCC2)c1` (centres undefined), the INHIBITION is on record as -57%.

As for `Cn1ccnc1Sc1ccc(N)cn1`, the INHIBITION turned out to be -78.1%.

Take `CC(=O)N1CCc2[nH]nc(C(=O)N3CCOCC3)c2C1`: the INHIBITION is given as -75.4%.

For `CC(C)(CN1C[C@H](Nc2ncccn2)[C@@H](C2CC2)C1)N1CCOCC1`, the INHIBITION was determined as 50.5%.

Consider `CC(C)c1ccc(C(CN)N2CCc3sccc3C2)cc1` (centres undefined), for which the INHIBITION is recorded as 69.8%.

As to `Fc1ccc(CN2CCC3(CC2)CN(c2ccccn2)CCO3)cc1`, the INHIBITION is given as 49%.

As for `CC(C)(C)C(N)C1=NC(=C2N=CN=N2)NO1` (centres undefined), the INHIBITION is given as -49.9%.

For the compound `COc1ccc(NC(=O)CNc2ccc(Br)cc2F)cc1`, the INHIBITION was -68.8%.

With `Cc1ncc2c(n1)CN(CC(=O)Nc1ccc(Cl)cn1)CC2`, the INHIBITION was 6.47%.

For the compound `CCc1ccc(CN(Cc2ccco2)C(C)C(C)C)nc1` (centres undefined), the INHIBITION was -199%.

On to `CC(C)NC(=O)N1CCC2(CC1)C(=O)NCCN2Cc1ccccc1`, for which the INHIBITION was -105%.

Take `NC(=O)C1CCCN1Cc1cccc(NC(=O)c2cc(Cl)cc(Cl)c2)c1` (centres undefined): the INHIBITION is listed as -51%.

`Cc1cc(F)ccc1-c1ccccc1CC1CNCCNC1=O` (centres undefined): the INHIBITION is 49.3%.

Consider `O=C(Cc1ccsc1)N1CCCC(c2n[nH]c3ncccc23)C1` (centres undefined), for which the INHIBITION was -37.1%.

On to `O=C(c1ccc2c(c1)CCCC2)N1CCN(c2cnccn2)CC1`, for which the INHIBITION is 45%.

As to `OC1(CN2CCCCC2)CCN(Cc2c[nH]c(CC3CCCC3)n2)C1` (centres undefined), the INHIBITION turned out to be 54.6%.

On to `CC(C)(CNc1c(C#N)cnc2ccc(Cl)cc12)C(N)=O`, for which the INHIBITION is reported as 11.4%.

As for `O=C(C(CNCc1ccsc1)c1ccccc1)N1CCOCC1` (centres undefined), the INHIBITION is 63.6%.

As for `Cc1cnc(N2C[C@H]3CCCC(N(C)Cc4ccccn4)[C@H]3C2)nc1` (some centres undefined), the INHIBITION was -4.92%.

For the compound `COCCC1COC2(CCN(C(=O)c3ccsc3)CC2)C1` (centres undefined), the INHIBITION came out at -101%.

`CC(=O)N[C@@H]1CN(C2CCN(c3cccc(Cl)c3)CC2)C[C@H]1C(C)C`: the INHIBITION is recorded as -10.3%.

As to `C=Cn1ncc(CN2C[C@@H]3C[C@@H](O)CN3C[C@@H]2Cc2ccccc2)c1C`, the INHIBITION is given as -7.65%.

Regarding `Cc1nc(N2CCCC2)ncc1-c1cc(O)nc(N2CCOCC2)n1`, the INHIBITION was -32.6%.

Regarding `O[C@H]1CC[C@@H](Cc2cc(-c3ccccc3)on2)O[C@@H]1CNCC1CC1`, the INHIBITION stood at 39.2%.

`Cc1[nH]c2ccccc2c1CCNc1ncnc2c1CCNCC2`: the INHIBITION is listed as -68.4%.

As for `CCNC(=O)C1CCN(Cc2ccc(C(=O)Nc3nnc(C)s3)cc2)C1` (centres undefined), the INHIBITION was -162.2%.

With `CN1CCCCc2c1nc1c(c2N)CCC1`, the INHIBITION is 65.8%.
